# Results published in PubChem BioAssay (NCI).
# Compounds without any hit were thinned out: in the full panel of roughly 83,000, 20% have a hit.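 Values shown are percent growth following 48 h exposure of cells in 96-well plates to a single concentration of compound; below 10 was considered active.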 Values without a mark were called inactive. Activity calls are given as the source filed them.
# Experiments:
# Test in all cases: NCI-60 one-dose screen, 48 h (100 = growth as untreated, 0 = no growth, -100 = all killed)
# Settings in all cases: 10 µM unless noted
# [1] = tested on: DU-145 prostate
# [2] = tested on: K-562 leukemia
# [3] = tested on: MALME-3M melanoma
# [4] = tested on: MDA-MB-231 breast
# [5] = tested on: RXF 393 renal
# [6] = tested on: SF-268 CNS
# [7] = tested on: SF-295 CNS
# [8] = tested on: SF-539 CNS
# [9] = tested on: UACC-257 melanoma
# [10] = tested on: M14 melanoma
Structure (SMILES),growth [1],growth [2],growth [3],growth [4],growth [5],growth [6],growth [7],growth [8],growth [9],growth [10]
NC(N)=Nc1ccc(/C=C2\C=Cc3ccccc32)cc1,80.9%,13.6%,88.8%,42.4%,63.7%,64.5%,80.6%,81.3%,77.5%,73.4%
CCCCCCCCCCC(C[N+](C)(C)C/C=C/c1ccccc1)C(O)c1ccccc1 (stereo not given),1.19% (active),-35.9% (active),-28.6% (active),-55.9% (active),-54.3% (active),-0.479% (active),35.6%,40.5%,21%,6.02% (active)
COc1cc(/C=C/C(=O)/C=C(/C=C/c2ccc(OC(C)=O)c(OC)c2)OB(F)F)ccc1OC(C)=O,64.5%,15.2%,51.7%,80.8%,14.7%,81.2%,86.7%,56.8%,63%,34.1%
CCCC[N+](C)(N)CCCC,111%,103%,107%,108%,115%,112%,94.5%,101%,106%,100%
O=C(/C(Br)=C/c1ccccc1)c1ccccc1,64.1%,-1.65% (active),-36.9% (active),42.6%,-58.2% (active),78.9%,103%,-41.7% (active),-5.24% (active),-95.4% (active)
Cc1c(O)c(N=Nc2ccc(C(=O)O)c(O)c2)c2ccccc2c1O,94.3%,60.6%,97.4%,86.4%,13.3%,119%,116%,81.7%,95.6%,53.4%
CCCC(=O)Nc1ccccc1C(=O)O,97.6%,104%,106%,123%,93.7%,92.4%,93.9%,102%,85.2%,98.6%
O=C(/C=C1\C(=O)N(Cc2ccc([N+](=O)[O-])cc2)c2ccccc21)c1ccc(OCCN2CCCC2)cc1,42.9%,1.78% (active),46.8%,66.5%,56.7%,76.9%,95.6%,67.6%,88.4%,70.2%
COc1ccc(-c2nc(SCC(C)C)nc(Nc3ccc([N+](=O)[O-])cc3)c2C#N)cc1,107%,93%,98%,94.6%,107%,93.2%,84.3%,99.8%,85.2%,103%
O=Nc1c(-c2c(O)[nH]c3cc(Br)ccc23)[nH]c2ccccc12,-88.8% (active),-64.1% (active),61.6%,9.57% (active),-62.6% (active),-61% (active),-26.2% (active),-44.8% (active),-78.8% (active),31.1%
COC(=O)c1ccc2[nH]c(O)c(C(=Nc3ccc(N(C)C(=O)CN4CCN(C)CC4)cc3)c3cccc(OC)c3)c2c1,8.57% (active),3.85% (active),-16.3% (active),13.1%,-55.7% (active),6.71% (active),29.9%,-11.2% (active),31.8%,8.85% (active)
CCCCCSc1ccc2nc(NC(=O)OCC)sc2c1,22.8%,15.9%,42.2%,26.4%,7.13% (active),50.8%,6.93% (active),-12.1% (active),67.4%,11.9%
O=C(O)c1ccc(-c2nn(-c3ccc(C(=O)O)cc3)cc2CNc2ccc(Br)cc2)cc1,102%,102%,106%,115%,111%,94.1%,101%,101%,101%,97.6%
CCOC(=O)c1c(C)oc2ncnc(Nc3ccc(NC(=O)Nc4cccc(Cl)c4)cc3)c12,70.8%,67.7%,81.4%,-18.7% (active),63.6%,86.4%,79.6%,16.6%,84%,48.6%
O=C(Nc1cccc(Cn2c(=O)[nH]c3ccc(Oc4ncccn4)cc3c2=O)c1)c1ccc(Cl)cc1,62.3%,4.84% (active),41%,53.6%,51.4%,56.8%,39.4%,59.2%,25.9%,57.8%
COc1cc(-c2nn(-c3ccc(NC(=O)Nc4cc(C(F)(F)F)cc(C(F)(F)F)c4)cc3)cc2-c2ccncc2)ccc1Cl,16.8%,17.2%,-1.21% (active),-18.7% (active),-2.81% (active),14.1%,-34.8% (active),15.8%,-1.38% (active),4.73% (active)
CC1=NN(c2cccc(Cl)c2)C(=O)/C1=C\c1cn(-c2nc(N3CCOCC3)nc(N3CCOCC3)n2)c2ccccc12,106%,114%,104%,112%,115%,95.4%,105%,109%,106%,103%
COc1ccc(-c2nc(SCC(C)C)nc(Nc3ccccc3)c2C#N)cc1,100%,82.1%,96%,93.5%,98.8%,87.9%,77.1%,70.5%,83.8%,95.8%
